Data from PubChem BioAssay (EPA / NIEHS).
Inconclusive results are not listed. The source made the active and inactive calls. The calls were made as follows, unless noted: active = hit-call score of the fitted dose curve at least 0.9, where 1 is the maximum; inactive = score below 0.9.

Tests used:
[1] = ATG_Sox_CIS: Attagene CIS-FACTORIAL HepG2 Assay for human SRY-box transcription factor (SOX) (AID 2282960); conditions: HepG2 Attagene cis-factorial SOX reporter, mRNA; actives raise or lower the signal
How it was run: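 HepG2 cells transiently transfected with multiple cis-regulated reporter units, then dosed for 24 h. Reporter mRNA quantified by RT-PCR, fluorescent labelling, HpaI digestion and capillary electrophoresis; bidirectional fit versus DMSO.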

[2] = ATG_SREBP_CIS: Attagene CIS-FACTORIAL HepG2 Assay for human Sterol Regulatory Element Binding (SREBP) (AID 2282962); conditions: HepG2 Attagene cis-factorial SREBP reporter, mRNA; actives raise or lower the signal
How it was run: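 HepG2 cells transiently transfected with multiplexed cis-element reporter units report endogenous transcription factor activity. After 24 h of chemical exposure, reporter mRNA was quantified by RT-PCR, 6-FAM labelling, HpaI digestion and capillary electrophoresis; bidirectional fits used DMSO as baseline.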

[3] = biological target: Signal transducer and activator of transcription 3 (Homo sapiens) (UniProt P40763); assay: ATG_STAT3_CIS: Attagene CIS-FACTORIAL HepG2 Assay for human Signal Transducer and Activator of Transcription 3 (STAT3) (AID 2282963); conditions: HepG2, Attagene cis-factorial STAT3 reporter transcription; actives raise or lower the signal
How it was run: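 HepG2 cells transiently transfected with cis-element-driven multiple reporter transcription units; after 24 h chemical exposure, reporter mRNA measured by RT-PCR, 6-FAM primer-extension labelling, HpaI digestion and capillary electrophoresis. Bidirectional fitting versus DMSO baseline.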

[4] = ATG_TA_CIS: Attagene CIS-FACTORIAL HepG2 Assay for human TA Basal Promoter (AID 2282964); conditions: HepG2 Attagene CIS-factorial TA basal promoter reporter; actives raise or lower the signal
How it was run: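 Multiplexed mRNA reporter assay, HepG2, 24 h. Reporter cDNA amplified, 6-FAM primer-extended, HpaI-cut, CE-sized; DMSO = negative control and baseline.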

[5] = ATG_TCF_b_cat_CIS: Attagene CIS-FACTORIAL HepG2 Assay for human T-Cell-Factor with beta-catenin (TCF/b-cat) (AID 2282965); conditions: HepG2 TCF/beta-catenin cis-reporter transcription, actives raise or lower the signal
How it was run: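 Using capillary electrophoresis as the read-out, labelled reporter cDNA fragments from transiently transfected HepG2 were sized and quantified. Exposure lasted 24 hours; activity in either direction was referenced to DMSO.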

[6] = ATG_TAL_CIS: Attagene CIS-FACTORIAL HepG2 Assay for human TAL Basal Promoter (AID 2282966); conditions: HepG2 Attagene cis-factorial TAL promoter reporter; actives raise or lower the signal;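 also: background control endpoint measuring basal TAL promoter reporter mRNA not a specific factor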
How it was run: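 HepG2 cells were transiently transfected with promoter-driven multiplexed reporter units and dosed for 24 h. Reporter mRNA was measured by RT-PCR with capillary electrophoresis fluorescence; bidirectional fits used DMSO as baseline, serving as a background control.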

[7] = ATG_TGFb_CIS: Attagene CIS-FACTORIAL HepG2 Assay for human Transforming Growth Factor (TGF) (AID 2282967); conditions: HepG2 Attagene CIS TGFb reporter, mRNA transcription; actives raise or lower the signal
How it was run: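 Transcript-level reporter readout: HepG2 transfectants, 24 h exposure, RNA to cDNA, reporter-specific PCR, fluorescent primer extension, capillary sizing against ROX standards. Gain- or loss-of-signal relative to DMSO.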

[8] = ATG_VDRE_CIS: Attagene CIS-FACTORIAL HepG2 Assay for human Vitamin D Receptor Element (VDRE) (AID 2282968); conditions: HepG2 VDRE cis-reporter transcription, actives raise or lower the signal
How it was run: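 HepG2 cells transiently transfected with cis-element reporter units, dosed 24 h; reporter mRNA measured by RT-PCR, 6-FAM labeling, HpaI digestion and capillary electrophoresis. Activity fitted bidirectionally against DMSO baseline.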

[9] = biological target: Steroid hormone receptor ERR1 (Homo sapiens) (UniProt P11474); assay: ATG_ERRa_TRANS: Attagene TRANS-FACTORIAL HepG2 Assay for human Estrogen-Related Receptor alpha (ERRa) (AID 2282971; active = hit-call score of the fitted dose curve at least 0.9, where 1 is the maximum); conditions: HepG2 Attagene TRANS reporter, ERRa transactivation
How it was run: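 HepG2 cells transiently transfected with multiplexed GAL4-UAS reporter units reading chimeric ERRa-Gal4 activity; 24 h compound exposure. Reporter mRNA measured by RT-PCR, 6-FAM labelling, HpaI digest and capillary electrophoresis; gain of signal fitted versus DMSO baseline.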

[10] = biological target: X-box-binding protein 1 (Homo sapiens) (UniProt P17861); assay: ATG_Xbp1_CIS: Attagene CIS-FACTORIAL HepG2 Assay for human X-box Binding Protein 1 (XBP1) (AID 2282972); conditions: HepG2 XBP1 cis-element reporter, Attagene multiplex; actives raise or lower the signal
How it was run: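 HepG2 cells transiently transfected with cis-regulated multiple reporter transcription units; endogenous transcription factor activity measured 24 hours after chemical dosing. Reporter mRNA quantified by RT-PCR, 6-FAM primer extension, HpaI digestion and capillary electrophoresis; bidirectional fitting versus DMSO.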

[11] = ATG_GAL4_TRANS: Attagene TRANS-FACTORIAL HepG2 Assay for GAL4 (Internal Marker) (AID 2282976; active = hit-call score of the fitted dose curve at least 0.9, where 1 is the maximum); conditions: HepG2 Attagene TRANS GAL4 internal marker reporter
How it was run: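 HepG2 cells transiently transfected with multiplexed GAL4-UAS reporter constructs were dosed for 24 h. Reporter mRNA was measured by RT-PCR, 6-FAM primer extension, HpaI digestion and capillary electrophoresis, and gain of signal was fitted relative to DMSO.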

[12] = biological target: Estrogen-related receptor gamma (Homo sapiens) (UniProt P62508); assay: ATG_ERRg_TRANS: Attagene TRANS-FACTORIAL HepG2 Assay for human Estrogen-Related Receptor gamma (ERRg) (AID 2282977; active = hit-call score of the fitted dose curve at least 0.9, where 1 is the maximum;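 also: hits increase reporter signal over DMSO so potencies reflect activators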); conditions: HepG2 Attagene TRANS reporter, ERRg transactivation
How it was run: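 Transient HepG2 transfectants, 24 h compound exposure, GAL4-UAS reporter mRNA by RT-PCR/6-FAM labelling/capillary electrophoresis; positive direction vs DMSO.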

[13] = biological target: Glucocorticoid receptor (Homo sapiens) (UniProt P04150); assay: ATG_GR_TRANS: Attagene TRANS-FACTORIAL HepG2 Assay for human Glucocorticoid Receptor (GR) (AID 2282978; active = hit-call score of the fitted dose curve at least 0.9, where 1 is the maximum;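 also: activators score as hits since higher reporter transcript over DMSO is fitted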); conditions: HepG2 Attagene TRANS GR reporter, mRNA transcription
How it was run: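 HepG2 cells transiently transfected with GAL4-UAS reporter units and exogenous GR-Gal4 chimera, dosed 24 h. Reporter mRNA by RT-PCR, FAM labeling, HpaI digest and capillary electrophoresis; gain-of-signal fit versus DMSO.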

[14] = biological target: Bile acid receptor (Homo sapiens) (UniProt Q96RI1); assay: ATG_FXR_TRANS: Attagene TRANS-FACTORIAL HepG2 Assay for Farnesoid X Receptor (FXR) (AID 2282979; active = hit-call score of the fitted dose curve at least 0.9, where 1 is the maximum;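 also: hits raise reporter mRNA above DMSO so AC50 marks FXR activation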); conditions: HepG2 Attagene TRANS FXR-GAL4 reporter transcription
How it was run: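 HepG2 cells transiently transfected with reporter constructs in which a chimeric FXR-GAL4 protein drives a GAL4-UAS reporter; 24 h compound exposure. Reporter mRNA measured by RT-PCR, FAM labelling, HpaI digestion and capillary electrophoresis; gain-of-signal versus DMSO.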

[15] = biological target: Oxysterols receptor LXR-alpha (Homo sapiens) (UniProt Q13133); assay: ATG_LXRa_TRANS: Attagene TRANS-FACTORIAL HepG2 Assay for human Liver X Receptor alpha (LXRa) (AID 2282980; active = hit-call score of the fitted dose curve at least 0.9, where 1 is the maximum); conditions: HepG2 Attagene TRANS reporter, LXRa transactivation
How it was run: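 HepG2 cells were transiently transfected with multiplexed reporter units driven by chimeric LXRa–GAL4 fusion proteins, then dosed for 24 h. Reporter mRNA was quantified by RT-PCR, fluorescent labelling and capillary electrophoresis; gain of signal fitted against DMSO baseline.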

[16] = biological target: Transcription factor Sp1 (Homo sapiens) (UniProt P08047); assay: ATG_Sp1_CIS: Attagene CIS-FACTORIAL HepG2 Assay for human Specificity Protein 1 (Sp1) (AID 2282961); conditions: HepG2 Sp1 cis-reporter transcription, actives raise or lower the signal
How it was run: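 HepG2 cells transiently transfected with multiplexed cis-regulated reporter constructs, chemical exposure 24 h. Reporter mRNA quantified by RT-PCR with capillary electrophoresis; bidirectional fit relative to DMSO.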

[17] = biological target: Nuclear receptor subfamily 1 group I member 3 (Homo sapiens) (UniProt Q14994); assay: ATG_CAR_TRANS: Attagene TRANS-FACTORIAL HepG2 Assay for human Constitutive Androstane Receptor (CAR) (AID 2282969; active = hit-call score of the fitted dose curve at least 0.9, where 1 is the maximum;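 also: activators raise reporter mRNA above DMSO so AC50 marks induction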); conditions: HepG2 Attagene TRANS-FACTORIAL CAR reporter
How it was run: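 HepG2 cells transiently transfected with multiplexed GAL4-UAS reporter units expressing chimeric NR-Gal4 proteins; compound exposure 24 h. Reporter mRNA measured by RT-PCR, 6-FAM labelling, HpaI digestion and capillary electrophoresis; gain-of-signal fitted against DMSO baseline.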

[18] = biological target: Estrogen receptor (Homo sapiens) (UniProt P03372); assay: ATG_ERa_TRANS: Attagene TRANS-FACTORIAL HepG2 Assay for human Estrogen Receptor alpha (ERa) (AID 2282970; active = hit-call score of the fitted dose curve at least 0.9, where 1 is the maximum); conditions: HepG2 Attagene TRANS ERa GAL4 reporter, mRNA
How it was run: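 HepG2 cells transiently transfected with multiplexed GAL4-UAS reporter units; ERa activity read via exogenous chimeric NR-Gal4 protein. After 24 hour compound exposure, reporter mRNA measured by RT-PCR with 6-FAM labelling and capillary electrophoresis; gain-of-signal fitted relative to DMSO.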

[19] = ATG_M_19_TRANS: Attagene TRANS-FACTORIAL HepG2 Assay for M19 Transcription Factor (Internal Marker) (AID 2282974; active = hit-call score of the fitted dose curve at least 0.9, where 1 is the maximum); conditions: HepG2 Attagene TRANS-FACTORIAL M19 internal marker reporter
How it was run: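 HepG2 transiently transfected with GAL4-UAS multiplex reporter constructs, exposed 24 h; reporter RNA quantified by RT-PCR, 6-FAM labeling, HpaI digestion and capillary electrophoresis; internal background marker fitted upward versus DMSO.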

Measured: outcome

Sequence of X-box-binding protein 1 (Homo sapiens) (P17861 whole entry, looked up): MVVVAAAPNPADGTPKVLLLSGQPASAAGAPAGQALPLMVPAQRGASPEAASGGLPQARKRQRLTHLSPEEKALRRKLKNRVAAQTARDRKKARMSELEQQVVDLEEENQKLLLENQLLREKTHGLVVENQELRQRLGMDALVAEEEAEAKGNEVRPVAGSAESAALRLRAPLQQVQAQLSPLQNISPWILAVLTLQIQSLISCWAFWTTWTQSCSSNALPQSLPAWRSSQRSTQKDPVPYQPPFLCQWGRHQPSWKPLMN
Sequence of Estrogen-related receptor gamma (Homo sapiens) (P62508 whole entry, looked up, the tested form may be a part): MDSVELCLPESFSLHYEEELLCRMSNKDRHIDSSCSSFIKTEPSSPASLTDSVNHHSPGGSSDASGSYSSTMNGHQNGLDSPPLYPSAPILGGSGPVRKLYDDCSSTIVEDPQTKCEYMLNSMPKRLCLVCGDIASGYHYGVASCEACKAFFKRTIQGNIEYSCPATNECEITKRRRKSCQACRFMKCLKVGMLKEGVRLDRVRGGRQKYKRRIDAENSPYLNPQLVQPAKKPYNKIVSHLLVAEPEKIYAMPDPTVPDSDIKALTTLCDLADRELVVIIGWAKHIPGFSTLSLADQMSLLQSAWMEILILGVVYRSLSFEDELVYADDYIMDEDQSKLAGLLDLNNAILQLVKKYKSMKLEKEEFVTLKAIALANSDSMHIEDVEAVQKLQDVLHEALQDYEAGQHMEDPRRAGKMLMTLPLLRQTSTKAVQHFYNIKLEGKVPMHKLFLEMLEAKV
Sequence of Steroid hormone receptor ERR1 (Homo sapiens) (P11474 whole entry, looked up, the tested form may be a part): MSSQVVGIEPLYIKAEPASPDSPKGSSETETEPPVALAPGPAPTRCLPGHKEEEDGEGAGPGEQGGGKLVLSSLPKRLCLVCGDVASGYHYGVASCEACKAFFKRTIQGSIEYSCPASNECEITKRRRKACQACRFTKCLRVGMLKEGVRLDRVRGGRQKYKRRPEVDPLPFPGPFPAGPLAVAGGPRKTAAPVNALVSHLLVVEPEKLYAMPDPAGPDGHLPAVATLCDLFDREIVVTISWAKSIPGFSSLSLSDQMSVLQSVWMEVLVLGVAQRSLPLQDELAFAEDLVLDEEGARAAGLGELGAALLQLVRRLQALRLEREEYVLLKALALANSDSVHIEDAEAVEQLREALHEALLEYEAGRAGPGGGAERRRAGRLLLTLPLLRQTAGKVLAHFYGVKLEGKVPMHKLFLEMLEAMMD
Sequence of Oxysterols receptor LXR-alpha (Homo sapiens) (Q13133 whole entry, looked up, the tested form may be a part): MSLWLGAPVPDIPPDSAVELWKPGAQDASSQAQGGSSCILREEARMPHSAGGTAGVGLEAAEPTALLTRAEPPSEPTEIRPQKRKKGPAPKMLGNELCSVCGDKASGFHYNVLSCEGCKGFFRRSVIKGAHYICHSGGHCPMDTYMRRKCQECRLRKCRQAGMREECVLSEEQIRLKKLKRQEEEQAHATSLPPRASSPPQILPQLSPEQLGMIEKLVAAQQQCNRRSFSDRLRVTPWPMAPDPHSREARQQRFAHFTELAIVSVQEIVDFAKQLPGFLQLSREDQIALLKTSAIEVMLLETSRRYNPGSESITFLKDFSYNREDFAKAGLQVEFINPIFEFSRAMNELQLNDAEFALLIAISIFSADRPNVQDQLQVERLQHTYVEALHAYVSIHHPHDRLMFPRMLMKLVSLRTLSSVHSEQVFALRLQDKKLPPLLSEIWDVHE
Sequence of Signal transducer and activator of transcription 3 (Homo sapiens) (P40763 whole entry, looked up): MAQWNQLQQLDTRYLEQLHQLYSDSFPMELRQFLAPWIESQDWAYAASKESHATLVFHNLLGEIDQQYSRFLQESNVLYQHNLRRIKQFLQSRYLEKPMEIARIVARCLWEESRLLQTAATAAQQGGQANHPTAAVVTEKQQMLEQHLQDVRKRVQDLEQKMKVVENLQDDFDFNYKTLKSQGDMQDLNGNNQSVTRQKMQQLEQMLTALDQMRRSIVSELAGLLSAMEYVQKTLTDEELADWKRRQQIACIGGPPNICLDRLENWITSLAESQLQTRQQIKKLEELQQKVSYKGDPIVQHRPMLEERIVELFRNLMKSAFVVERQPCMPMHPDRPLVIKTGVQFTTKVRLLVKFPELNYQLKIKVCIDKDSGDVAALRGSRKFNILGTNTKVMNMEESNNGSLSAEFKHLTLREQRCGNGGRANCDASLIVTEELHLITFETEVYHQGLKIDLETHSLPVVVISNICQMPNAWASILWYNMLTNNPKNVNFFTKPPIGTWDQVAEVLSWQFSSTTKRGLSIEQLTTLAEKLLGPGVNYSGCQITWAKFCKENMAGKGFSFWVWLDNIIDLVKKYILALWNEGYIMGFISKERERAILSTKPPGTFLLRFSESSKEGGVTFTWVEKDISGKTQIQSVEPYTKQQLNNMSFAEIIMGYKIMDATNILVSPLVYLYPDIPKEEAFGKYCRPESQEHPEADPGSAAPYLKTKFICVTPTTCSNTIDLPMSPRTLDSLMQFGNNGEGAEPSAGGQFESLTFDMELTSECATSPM
Sequence of Transcription factor Sp1 (Homo sapiens) (P08047 whole entry, looked up): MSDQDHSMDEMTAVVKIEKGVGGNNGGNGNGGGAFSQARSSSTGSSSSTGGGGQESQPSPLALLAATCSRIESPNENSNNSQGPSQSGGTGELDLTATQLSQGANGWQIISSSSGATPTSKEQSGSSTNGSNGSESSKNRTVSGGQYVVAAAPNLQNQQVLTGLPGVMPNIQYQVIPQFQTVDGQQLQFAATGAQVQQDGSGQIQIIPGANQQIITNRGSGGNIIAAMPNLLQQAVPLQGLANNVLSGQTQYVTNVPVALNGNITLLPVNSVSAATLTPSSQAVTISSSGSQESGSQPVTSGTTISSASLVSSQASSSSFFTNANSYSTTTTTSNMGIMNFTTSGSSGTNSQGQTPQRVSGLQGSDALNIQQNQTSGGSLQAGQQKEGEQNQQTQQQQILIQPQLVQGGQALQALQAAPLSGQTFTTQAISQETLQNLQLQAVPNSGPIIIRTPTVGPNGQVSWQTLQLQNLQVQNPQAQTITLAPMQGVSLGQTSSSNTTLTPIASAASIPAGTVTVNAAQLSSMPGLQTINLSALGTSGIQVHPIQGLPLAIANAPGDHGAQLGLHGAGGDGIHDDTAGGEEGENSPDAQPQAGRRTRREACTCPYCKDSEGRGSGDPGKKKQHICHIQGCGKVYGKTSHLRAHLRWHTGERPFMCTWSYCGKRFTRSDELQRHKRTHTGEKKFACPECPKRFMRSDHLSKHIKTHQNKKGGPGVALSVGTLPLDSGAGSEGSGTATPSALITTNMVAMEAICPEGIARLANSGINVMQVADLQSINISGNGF
Sequence of Nuclear receptor subfamily 1 group I member 3 (Homo sapiens) (Q14994 whole entry, looked up, the tested form may be a part): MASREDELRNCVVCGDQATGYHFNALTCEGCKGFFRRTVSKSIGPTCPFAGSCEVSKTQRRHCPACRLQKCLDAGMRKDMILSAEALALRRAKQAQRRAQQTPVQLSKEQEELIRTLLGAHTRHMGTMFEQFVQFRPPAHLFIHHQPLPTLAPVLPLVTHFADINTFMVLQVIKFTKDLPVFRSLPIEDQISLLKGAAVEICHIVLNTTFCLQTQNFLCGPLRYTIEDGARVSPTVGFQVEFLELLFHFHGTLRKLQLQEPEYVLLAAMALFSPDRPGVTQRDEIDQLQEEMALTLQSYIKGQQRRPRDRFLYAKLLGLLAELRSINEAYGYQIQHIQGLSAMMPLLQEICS
Sequence of Glucocorticoid receptor (Homo sapiens) (P04150 whole entry, looked up, the tested form may be a part): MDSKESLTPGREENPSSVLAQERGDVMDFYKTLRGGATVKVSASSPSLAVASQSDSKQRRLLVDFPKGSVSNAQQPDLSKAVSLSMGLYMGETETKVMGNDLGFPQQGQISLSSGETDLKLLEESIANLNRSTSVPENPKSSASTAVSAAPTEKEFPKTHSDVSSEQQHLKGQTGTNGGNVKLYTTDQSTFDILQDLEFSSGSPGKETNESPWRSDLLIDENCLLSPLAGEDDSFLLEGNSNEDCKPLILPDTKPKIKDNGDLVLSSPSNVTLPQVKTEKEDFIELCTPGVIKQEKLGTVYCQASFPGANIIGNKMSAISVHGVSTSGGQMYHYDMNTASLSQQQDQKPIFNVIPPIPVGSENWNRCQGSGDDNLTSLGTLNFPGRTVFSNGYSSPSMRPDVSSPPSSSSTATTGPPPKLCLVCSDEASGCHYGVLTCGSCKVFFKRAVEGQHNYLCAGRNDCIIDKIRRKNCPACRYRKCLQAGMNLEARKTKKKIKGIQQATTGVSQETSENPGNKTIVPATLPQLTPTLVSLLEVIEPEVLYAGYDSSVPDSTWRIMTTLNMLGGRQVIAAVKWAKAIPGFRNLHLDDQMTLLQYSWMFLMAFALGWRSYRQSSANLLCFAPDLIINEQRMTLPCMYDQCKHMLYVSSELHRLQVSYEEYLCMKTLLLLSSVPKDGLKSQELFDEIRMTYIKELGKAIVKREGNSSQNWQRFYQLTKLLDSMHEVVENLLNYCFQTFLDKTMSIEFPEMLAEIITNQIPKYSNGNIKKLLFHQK
Sequence of Estrogen receptor (Homo sapiens) (P03372 whole entry, looked up, the tested form may be a part): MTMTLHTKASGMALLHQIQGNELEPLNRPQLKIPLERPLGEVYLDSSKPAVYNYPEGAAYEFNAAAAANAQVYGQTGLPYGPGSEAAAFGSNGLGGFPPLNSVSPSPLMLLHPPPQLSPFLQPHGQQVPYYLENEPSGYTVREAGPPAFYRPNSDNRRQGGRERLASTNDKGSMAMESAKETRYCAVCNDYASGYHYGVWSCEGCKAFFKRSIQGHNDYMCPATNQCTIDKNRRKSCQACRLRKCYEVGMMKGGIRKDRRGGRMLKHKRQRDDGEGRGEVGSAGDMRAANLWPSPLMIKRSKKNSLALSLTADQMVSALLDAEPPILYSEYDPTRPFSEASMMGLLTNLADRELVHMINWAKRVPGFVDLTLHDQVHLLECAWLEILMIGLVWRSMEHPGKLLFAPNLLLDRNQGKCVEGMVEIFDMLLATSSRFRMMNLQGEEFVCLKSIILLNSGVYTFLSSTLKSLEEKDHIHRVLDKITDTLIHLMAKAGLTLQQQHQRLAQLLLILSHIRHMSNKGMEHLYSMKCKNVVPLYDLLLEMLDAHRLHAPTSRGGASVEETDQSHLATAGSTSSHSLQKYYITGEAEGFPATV

C=CCOC(F)(C(F)(F)F)C(F)(F)F
not listed: [16] | [17] | [18] | [19]
inactive: all other assays above

O=C(O)COc1ccc(Cl)cc1
not listed: [2] | [4] | [8] | [14]
inactive: all other assays above

CN(C1CCCCC1)C1CCCCC1
not listed: [5] | [9] | [10] | [11] | [12] | [13] | [14] | [16]
inactive: all other assays above

N#Cc1ccc(Cl)cc1
not listed: [2] | [4] | [11] | [13] | [14] | [15] | [17] | [18]
inactive: all other assays above
